Bioassay records (PubChem BioAssay)
Compounds with a hit are over-represented: about 11% of the library has one in this group of screens.
NIH3T3 tox: NIH 3T3 cell cytotoxicity. NIH 3T3 viability, CellTiter-Glo ATP luminescence, 48-72 h. Potency, µM (titrated, usually from 96.7 µM), without a hit: at the highest dose activity change, negative = cytotoxicity, hits mostly inhibitors. hit rate 4.3% among 94,000. AID 1345082; note: % is set by controls: 0 for no effect and ±100 for the full control effect; nearly all actives have a fitted effect of over 55% in size
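Cells were seeded at 400 per well, treated with pin-transferred compound, and kept 48 or 72 hr at 37 °C before CellTiter-Glo addition and luminescence imaging of cellular ATP.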
HEK cytotox: cytotoxic compounds in HEK 293 cells; hit rate 6.6% among 94,000; AID 1345083; HEK 293 viability, ATP luminescence (CellTiter-Glo), 48-72 h; Potency, µM (highest dose often 115 µM), inactives show top-dose activity change, negative = cytotoxicity, most hits filed as inhibitors; note: % is set by controls: 0 for no effect and ±100 for the full control effect; nearly all actives have a fitted effect of over 60% in size
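Luminescence from cellular ATP, measured with CellTiter-Glo, indicates HEK 293 viability. Cells plated at 250 cells/well are treated with compound for 48 or 72 hr at 37 degree Celsius before reagent addition.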
hNpr1 antagonist: blocks ANP-stimulated signaling of human Npr1 receptor; HEK293 hNpr1 GloSensor cGMP, ANP-stimulated luminescence; Potency, µM (top dose mostly 46.3 µM), for the others: top-dose activity change, negative = inhibition, usual class: inhibitors; hit rate 1.6% among 76,000; AID 1347048; calls by dose curve; note: % is set by controls: 0 for no effect and ±100 for the full control effect; nearly all actives have a fitted effect of over 60% in size
Target sequence (P16066 whole entry, looked up): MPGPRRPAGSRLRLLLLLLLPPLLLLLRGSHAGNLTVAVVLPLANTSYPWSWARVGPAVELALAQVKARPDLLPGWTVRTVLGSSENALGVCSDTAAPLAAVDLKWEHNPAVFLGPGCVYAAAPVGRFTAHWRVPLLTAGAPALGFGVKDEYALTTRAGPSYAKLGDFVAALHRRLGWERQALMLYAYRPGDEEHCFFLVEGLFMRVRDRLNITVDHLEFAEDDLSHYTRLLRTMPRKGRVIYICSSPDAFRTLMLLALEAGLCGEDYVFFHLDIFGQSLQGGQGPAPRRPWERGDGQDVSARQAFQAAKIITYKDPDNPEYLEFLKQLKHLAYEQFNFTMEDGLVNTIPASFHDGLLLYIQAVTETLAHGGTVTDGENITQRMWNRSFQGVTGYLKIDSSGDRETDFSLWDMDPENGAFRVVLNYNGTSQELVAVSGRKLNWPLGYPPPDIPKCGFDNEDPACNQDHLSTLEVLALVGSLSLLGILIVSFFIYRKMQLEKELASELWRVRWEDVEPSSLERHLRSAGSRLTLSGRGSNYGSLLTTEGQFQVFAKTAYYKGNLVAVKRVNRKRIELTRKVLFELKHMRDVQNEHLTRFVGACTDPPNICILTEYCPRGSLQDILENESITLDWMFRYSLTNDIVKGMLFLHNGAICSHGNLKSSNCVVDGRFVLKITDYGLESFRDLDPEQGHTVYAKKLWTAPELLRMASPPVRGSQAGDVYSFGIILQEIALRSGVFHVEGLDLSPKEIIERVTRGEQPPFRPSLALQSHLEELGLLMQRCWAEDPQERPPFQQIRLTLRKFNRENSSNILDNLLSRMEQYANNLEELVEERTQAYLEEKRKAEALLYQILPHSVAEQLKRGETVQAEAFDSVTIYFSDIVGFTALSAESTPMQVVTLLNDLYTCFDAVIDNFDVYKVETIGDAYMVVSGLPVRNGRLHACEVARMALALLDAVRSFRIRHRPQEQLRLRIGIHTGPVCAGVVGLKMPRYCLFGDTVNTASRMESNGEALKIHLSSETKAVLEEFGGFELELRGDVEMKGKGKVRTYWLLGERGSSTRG
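HEK293 cells stably expressing human Npr1 and cGMP GloSensor pGS-40F, loaded 2 h with 2% GloSensor reagent, given compound 30 min at room temperature. Luminescence read before and 20 min after 0.1 nM hNppA.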
FLuc inh-1: Photinus pyralis luciferase inhibition; purified P. pyralis luciferase, luminescence, biochemical; Potency, µM (series often up to 115 µM), actives largely listed as inhibitors; hit rate 2.5% among 76,000; AID 1347043; note: % is set by controls: 0 for no effect and ±100 for the full control effect; nearly all actives have a fitted effect of over 65% in size
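Cell-free enzyme assay, 10nM P. pyralis luciferase, luciferin and ATP each at 10uM. Inhibition profiled over a 6-point titration, read as luminescence.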
FLuc SDR no ATP: binders stabilizing firefly luciferase, without ATP; Purified FLuc-C-HiBiT, Nano-Glo HiBiT luminescence, no ATP; Potency, µM (top dose mostly 32.7 µM), for the others: at the top dose activation (signal gain), usual class: activators; hit rate 7.8% among 1,300; shares compounds with FLuc inh-1; note: nearly all actives have a fitted effect of over 55% in size
FLuc SDR ATP: binders stabilizing firefly luciferase, plus ATP; shares compounds with FLuc inh-1; purified FLuc-C-HiBiT + ATP, HiBiT complementation luminescence; Potency, µM (titrated, usually from 32.7 µM), for the others: top-dose activation (gain of signal), usual class: activators; hit rate 8.7% among 1,300; AID 1963319;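 note: signal reports ligand binding via conformational change of the enzyme rather than luciferase catalysis; % of control where 0% means no effect; nearly all actives have a fitted effect of over 55% in size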
FLuc inh-2: blocks firefly luciferase enzymatic activity; shares compounds with FLuc inh-1; purified FLuc-C-HiBiT enzyme, luciferin luminescence; Potency, µM (titrated, usually from 32.7 µM), inactives show top-dose activity change, negative = inhibition, most hits filed as inhibitors; hit rate 42% among 1,300; AID 1963320; note: % is set by controls: 0 for no effect and ±100 for the full control effect; nearly all actives have a fitted effect of over 70% in size
* marks the source's active call; other numbers are inactive results; i = inactive; u = inconclusive; x = no result shown; ! = not confirmed by another sample; [ ] = another dose, or the depositor's remark. Unless noted, calls come from the whole dose curve; as a rule, active = well fitted curve in the direction sought with a large enough effect; inconclusive = small, poorly fitted or top-dose-only effect, or another doubt; inactive = no such curve, though single readings can be large; an effect the other way counts as inactive or inconclusive. Potency is the fitted concentration of half-maximal effect.

SMILES	NIH3T3 tox	HEK cytotox	hNpr1 antagonist	FLuc inh-1	FLuc SDR no ATP	FLuc SDR ATP	FLuc inh-2
CCN(CC)CCOc1ccc(-c2nc3cc(Cl)ccc3s2)cc1	x	x	x	x	21%[65.7 µM]	13%[65.7 µM]	u
CC(C)c1cnc(N2CCC(COc3ccc4c(cnn4CCC(=O)O)c3)CC2)nc1	u	u	1%[70.6 µM]	14µM*	15%[49.3 µM]	9%[49.3 µM]	u
CN1C(=O)[C@@H]2C[C@@H](CN2C2CCCC2)Oc2ccccc21	u	u	-2%[70.6 µM]	i	x	x	x
O=C(c1nc(-c2ccc(Cl)cc2Cl)c2cnccn12)N1CCN(c2ncccn2)CC1	3%	i	x	x	x	x	x
Cn1ccnc1CN1CCCC(CCc2ccccc2)C1 (stereo not drawn)	-9%	u	-2%	i	x	x	x
CSCC(=O)N[C@H]1CCN2C(=O)c3cc(-c4ccc(SC)cc4)ccc3NC(=O)[C@H]12	-17%	-8%	5%	13µM*	23%	15%	u
Cc1ccc(C(=O)N2c3ccccc3CC2c2nc(C3CC3)no2)cn1 (stereo not drawn)	-30%	-11%	x	x	x	x	x
CN1c2cc(C(=O)Nc3ccc(N4CCOCC4)cc3)ccc2C(=O)N2CCCCC21 (stereo not drawn)	u	u	-6%	i	x	x	x
O=C(NCCc1ccccc1)C1CCN(C(=O)c2ncn3c2COC(c2ccccc2)C3)CC1 (stereo not drawn)	i	0%	0%	3.2µM*	11%	u	2.5µM*
CCOC(=O)CNC(=O)N1CCC2(CC1)N(Cc1ccccc1)C(=O)CS2(=O)=O	-13%	-3%	x	x	x	x	x
C[S+](=O)([O-])c1ccc(-c2nnc3ccc(C(=O)NCc4ccccn4)cn23)cc1	-3%	5%	x	x	x	x	x
O=c1cc(N2CCOCC2)oc2c(-c3cncnc3)nccc12	u	-1%[172 µM]	3%[70.6 µM]	i	x	x	x
COc1cc(F)ccc1-c1ccnc2nc(Cc3ccc(F)cc3)nn12	u	u	-17%	i	x	x	x
CC(C)Cn1c(=O)c(C(=O)N2CCCC2)nc2cccnc21	4%[138 µM]	-4%[172 µM]	x	x	x	x	x
COc1ccc(-c2cc(N3CCCC(NC(=O)c4cc(OC)cc(OC)c4)C3)n[nH]2)cc1 (stereo not drawn)	u	u	-19%	5.6µM*	25%	17%	u
CCC(CC)C(=O)Nc1cccc(-c2nc3ccccc3s2)c1	x	x	x	x	26%	7%	u
COc1cccc(-c2ccc(CN3CC4CCC(C3)N4c3ccc(C(F)(F)F)cc3)cc2)c1	-2%	-12%	13%	i	x	x	x
Cc1ccc(-c2cc3c(=O)n(CCNC(=O)c4ccc(N(C)C)cc4)ccn3n2)c(C)c1	-16%	u	-18%	2.5µM*	20%	14%	u
c1ccc(CNc2nc(-c3ccccc3)no2)cc1	u	u	u	14µM*	19%	14%	u
COc1ccc(-c2nc3ccc(NS(C)(=O)=O)cc3o2)cc1	x	x	x	x	19%	15%	u
O=C(NC1CCCCCC1)c1ccc2nc(-c3ccncc3)oc2c1	-24%	-25%	x	x	x	x	x
CN1CCN(c2ccc(-c3cccc(NC(=O)C4CCCCC4)c3)nn2)CC1	u	u	-11%	14µM*	27%	18%	8.8µM*
O=C(C[C@@H]1CCNC[C@@H]1Cc1cc(-c2ccc(F)cc2)on1)NCc1ccco1	u	u	-13%[70.6 µM]	i	x	x	x
COc1ccc(-c2noc(Nc3ccccc3)n2)cc1	-26%	u	10µM*	1.1µM*	30%	u	2.2µM*
CC(CNC(=O)C1CCN(C(=O)c2ncn3c2COC(c2ccccc2)C3)CC1)c1ccccc1 (stereo not drawn)	-21%	-16%	-14%	3.5µM*	11%	1.6µM*	2.5µM*
SMILES	NIH3T3 tox	HEK cytotox	hNpr1 antagonist	FLuc inh-1	FLuc SDR no ATP	FLuc SDR ATP	FLuc inh-2
COC(=O)c1ccc2nc(C[C@@H]3C[C@@H](C(C)C)[C@H](CNC(=O)c4ccccc4)C=C3C)[nH]c2c1	u	u	-18%	i	x	x	x
Cn1cnnc1CC1CCCNC1 (stereo not drawn)	-9%	-1%	-7%	i	x	x	x
COc1ccc(-c2nc3ncccc3[nH]2)cc1	79µM*!	79µM*	-17%[70.6 µM]	13µM*	u	u	16µM*
O=C(Cc1ccccn1)N1CCCN(c2ccc3nnc(-c4ccccc4)n3n2)CC1	-8%	-4%	x	x	x	x	x
COc1ccccc1C(=O)N1CCC(C(=O)N2CCC(N3CCOC3=O)CC2)CC1	-4%	-2%	x	x	x	x	x
COc1cccc(CN2CCCC(O)(CN3CCC4(CC3)OCCO4)C2=O)c1 (stereo not drawn)	-11%	-19%	0%	i	x	x	x
Cn1ncc2c(C(=O)NCc3ccc4c(c3)OCO4)cc(-c3ccc(C(F)(F)F)cc3)nc21	u	1%	x	x	x	x	x
O=C(NCC1CCCO1)c1ccc(-c2ccc(N3CCCCC3)nc2)cc1 (stereo not drawn)	-1%	-14%	-6%	u	x	x	x
O=C(O)c1ccc(-c2ncccn2)cc1	0%[174 µM]	-1%[230 µM]	x	x	x	x	x
Cc1ccc(-c2cc(N3CCC(CNC(=O)c4cccc(N(C)C)c4)CC3)n[nH]2)cc1	u	u	-20%	u	x	x	x
Clc1cc(NCCOc2ccccc2)n2nccc2n1	u	u	-30%[70.6 µM]	u	x	x	x
O=C(O)c1ccc(-c2noc(-c3cccc(Cl)c3)n2)cc1	x	x	x	x	u	u	7µM*
O=C(NCc1ccc(F)c(F)c1)c1ccc2nnc(C3CC3)n2c1	u	-2%[172 µM]	x	x	x	x	x
O=C(Nc1ccc(F)cc1)C1CCN(C(=O)c2ncn3c2COC(c2ccccc2)C3)CC1 (stereo not drawn)	-31%	-30%	u	1.6µM*	9%	1.1µM*	1.8µM*
Cc1cccc(-c2noc([C@@H]3Cc4nc[nH]c4CN3C(=O)c3ccccc3C(=O)O)n2)c1	-5%[174 µM]	-15%[172 µM]	4%[70.6 µM]	u	x	x	x
CC(=O)NC1(C)CN(Cc2ccc(-c3ccccc3OCc3ccccc3)s2)C1	28µM*	40µM*	u	7.1µM*	13%[49.3 µM]	10%[49.3 µM]	u
CCCc1cc(N2CCC(N[C@@H]3CCNC3)CC2)nc(C)n1	-18%	1%	4%	i	x	x	x
Cc1ccc(-c2nnc(C3CN(C(=O)c4n[nH]c5ccccc45)CC34CCOCC4)o2)cc1 (stereo not drawn)	-29%	u	4%	i	x	x	x
COc1ccc(-c2cc(N3CCCN(C(=O)Cc4ccc(C)cc4)CC3)n[nH]2)cc1	u	u	u	i	x	x	x
CCN(CC)C(=O)C[C@@H]1c2nc(NC(=O)c3ccc(OC)cc3)sc2C[C@@H]2[C@](C)(CO)[C@H](O)CC[C@]21C	-21%	-19%	1%	i	x	x	x
COc1ccc(-c2cccc(C(=O)N3CCN([S+](=O)([O-])c4c(C)noc4C)CC3)c2)nn1	u	-17%	x	x	x	x	x
CN(Cc1cccc(F)c1)Cc1cccc(C(F)(F)F)c1	-4%[138 µM]	3%[172 µM]	x	x	x	x	x
O=C(N1c2ccccc2CC1c1noc(C2CCOCC2)n1)C1(c2ccccc2)CC1 (stereo not drawn)	-23%	u	-21%	8.9µM*	19%	14%	u
